Experimental data as given in the supplement of paper PMC10338343.
± gives the standard deviation.

test system: MILI (PIWIL2) piRISC loaded with L1MC piRNA (26 nt); assay: pre-steady-state target cleavage rate (min^-1); guide: L1MC piRNA 5'p-UAACUAAAUACUAUGCAAGCUGUAGG; MIWI and MILI are mouse PIWI proteins and EfPiwi is from a freshwater sponge; tags in brackets are library labels; higher = faster piRNA-guided slicing of the target; details: auxiliary factor: 500 nM mouse GTSF1
Description: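 Cleave-'n-Seq: a library of target RNAs (target site embedded in constant flanks, ACAGCATTCCGCGTTAGTGATATCCG... 5' flank; DNA-blocked outside the site) at 0.1 nM was incubated with 1 nM active mouse MILI or MIWI piRISC (synthetic 5'-monophosphorylated piRNA guide) with or without 500 nM mouse GTSF1 at 33 °C for 1 min to 16 h. Uncleaved targets were sequenced and normalised to non-target controls, and the pooled three trials were fitted to a burst-and-steady-state model to give the pre-steady-state cleavage rate (min^-1; k3 is constrained to at most 1e-4). Sequence is the target site only; target names encode pairing extent (gX:gY) and contiguous / 1-mismatch / 2-mismatch / bulge geometry. Fits with R² ≤ 0 are excluded.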

Row | Sequence | pre-steady-state target cleavage rate
1 | UCCUGGAUGUGCUUGCAUAGUAUAAAGUAA | 0.0114 ± 0.0059
2 | UCCUGGAACAGCUUGCAUAGAUAUUUAGUUA | 0.0184 ± 0.0071
3 | UCCUGGAUCAGCAACCAUAGUAUUUAGUUA | 0.116 ± 0.013
4 | UCCUGCUGCAGCUUGCAUAGUAUUUAGUUA | 0.331 ± 0.024
5 | UCCUGGAUGUCGAACCAAUGUAUUUAGUUA | < 0.0001
6 | UCCUGCAACAGCUUGCAUAGUAUUUACUUA | 0.122 ± 0.012
7 | UCCUCCUACAGCUUGCUUAGUAAUUAGUUA | 0.24 ± 0.015
8 | UCCUGGUACAGCGUUGCAUAGUAUUUAGUUA | 0.196 ± 0.027
9 | UCCUGGAUCUCGUUGCAUAGUAUUUAGUUA | 0.198 ± 0.019
10 | UCCUGGAACAGCUAGCAUAGUAUUUAGAUA | 0.118 ± 0.02
11 | UCCUGGAUGUCGUUGCAUAGUAUUGAGUUA | 0.0312 ± 0.011
12 | UCCUGGUACACGAUGCAUAGUAUUUAGUUA | 0.252 ± 0.058
13 | UCCUCCAACAGCUUGCAUAGUAUUUAGUAA | 0.232 ± 0.02
14 | UCCUGGAUGUCCUUGCAUAGUAUUUAGGUUA | 0.0768 ± 0.019
15 | UCCUCCUACAGCUUUCAUAGUAUUUAGUUA | 0.213 ± 0.017
16 | UCCUGGAUGUCGUUGCAUUGUAUUUAGUUA | 0.0197 ± 0.0048
17 | UCCUGGAACAGCGUUGCAUAGUAUUUAGUUA | 0.203 ± 0.017
18 | UCCUGGUACAGCUUGCAUAGUAUUUCGUUA | 0.114 ± 0.037
19 | UCCUGGAUGAGCUAGCUUAGUAUUUAGUUA | 0.13 ± 0.012
20 | UCCUGGAUGUCGAACCAUAGAAUUUUGUUA | 0.251 ± 0.13
21 | UCCUGGAUGAGCUUGCAUAGUAUUGAGUUA | 0.164 ± 0.036
22 | UCCUCCUUCUGCUUGCAUAGUAUUUAGUUA | 0.269 ± 0.018

same assay, conditions: auxiliary factor: none (no GTSF1)

Row | Sequence | pre-steady-state target cleavage rate
23 | UCCUGGAACAGCUUGCAUAGAUAUUUAGUUA | 0.00387 ± 0.0025
24 | UCCUGCUGCAGCUUGCAUAGUAUUUAGUUA | 0.00762 ± 0.0024
25 | UCCUGGAUGUCGAACCAAUGUAUUUAGUUA | < 0.0001
26 | UCCUCCUACAGCUUGCUUAGUAAUUAGUUA | 0.00424 ± 0.0021
27 | UCCUGGAUCAGCUUCCAUAGUAUUAAGUUA | < 0.0001
28 | UCCUGGUACAGCGUUGCAUAGUAUUUAGUUA | 0.0109 ± 0.0053
29 | UCCUGGAUCUCGUUGCAUAGUAUUUAGUUA | 0.00544 ± 0.0024
30 | UCCUGGAUGUCGUUGCAUAGUAUUGAGUUA | 0.00363 ± 0.0032
31 | UCCUGGUACACGAUGCAUAGUAUUUAGUUA | 0.00395 ± 0.0035
32 | UCCUCCAACAGCUUGCAUAGUAUUUAGUAA | 0.00476 ± 0.0022
33 | UCCUCCUACAGCUUUCAUAGUAUUUAGUUA | 0.00664 ± 0.002
34 | UCCUGGAUGUCGUUGCAUUGUAUUUAGUUA | 0.00572 ± 0.0024
35 | UCCUGGAACAGCGUUGCAUAGUAUUUAGUUA | 0.0103 ± 0.0025
36 | UCCUGGAUGAGCUAGCUUAGUAUUUAGUUA | 0.00773 ± 0.0023
37 | UCCUGGUACAGCUUGCAUAGCUAUUUAGUUA | 0.0041 ± 0.004
38 | UCCUGGAUGAGCUUGCAUAGUAUUGAGUUA | 0.00369 ± 0.0027
39 | UCCUCCUUCUGCUUGCAUAGUAUUUAGUUA | 0.00966 ± 0.002
